Inconclusive results are not listed. Active and inactive are the calls of the source. Unless noted, calls follow the shape of the dose curve; as a rule, active = well fitted curve in the direction sought with a large enough effect in the repeat runs; inconclusive = weak or mixed curves; inactive = no such curve, though single readings can be large; an effect the other way counts as inactive or inconclusive.
How the values were obtained:
[1] = qHTS assay to identify small molecule agonists of the sonic hedgehog signaling (Shh) pathway - cell viability counter screen (AID 1259366); also: nearly all actives have a fitted effect of over 50% in size
How it was run: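 NIH/3T3-derived 3T3 Gli1-Luc cells (stable Gli1-responsive firefly luciferase reporter) were seeded, rested 4 hr at 37 C/5% CO2, then exposed to compounds in DMSO for 24 hr; viability was read by CellTiter-Fluor fluorescence in the same wells.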

[2] = qHTS assay to identify small molecule antagonists of the sonic hedgehog signaling (Shh) pathway - cell viability counter screen (AID 1259367); also: nearly all actives have a fitted effect of over 55% in size
How it was run: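 CellTiter-Fluor signal in conditioned medium-stimulated 3T3 Gli1-Luc cells, 23 hr compound exposure, 37C.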

[3] = qHTS assay to identify small molecule agonists of the sonic hedgehog signaling (Shh) pathway (AID 1259368; calls by dose curve; also: series mostly up to about 92 µM; nearly all actives have a fitted effect of over 15% in size)
How it was run: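 Hedgehog pathway agonism scored by increased firefly luciferase luminescence in 3T3Gli1-Luc cells treated 24 hr at 37 C; detection used a 30 min room-temperature reagent incubation.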

[4] = qHTS assay to identify small molecule antagonists of the sonic hedgehog signaling (Shh) pathway (AID 1259369; calls by dose curve; also: nearly all actives have a fitted effect of over 45% in size)
How it was run: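 NIH/3T3 stable Gli1-Luc clone, 2,000 cells/well, 4hr settle; cpd + conditioned medium 24hr; Luc reagent 30min RT; luminescence.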

[5] = target: Estrogen receptor beta (Homo sapiens) (UniProt Q92731); assay: qHTS assay to identify small molecule antagonists of the estrogen receptor beta (ER-beta) signaling pathway (AID 1259378; active = well fitted inhibition curve with a large enough effect in the signal ratio in the repeat runs, not every such curve was filed as active; the % refers to the signal ratio)
Estrogen receptor beta (Homo sapiens), sequence (Q92731 whole entry, looked up): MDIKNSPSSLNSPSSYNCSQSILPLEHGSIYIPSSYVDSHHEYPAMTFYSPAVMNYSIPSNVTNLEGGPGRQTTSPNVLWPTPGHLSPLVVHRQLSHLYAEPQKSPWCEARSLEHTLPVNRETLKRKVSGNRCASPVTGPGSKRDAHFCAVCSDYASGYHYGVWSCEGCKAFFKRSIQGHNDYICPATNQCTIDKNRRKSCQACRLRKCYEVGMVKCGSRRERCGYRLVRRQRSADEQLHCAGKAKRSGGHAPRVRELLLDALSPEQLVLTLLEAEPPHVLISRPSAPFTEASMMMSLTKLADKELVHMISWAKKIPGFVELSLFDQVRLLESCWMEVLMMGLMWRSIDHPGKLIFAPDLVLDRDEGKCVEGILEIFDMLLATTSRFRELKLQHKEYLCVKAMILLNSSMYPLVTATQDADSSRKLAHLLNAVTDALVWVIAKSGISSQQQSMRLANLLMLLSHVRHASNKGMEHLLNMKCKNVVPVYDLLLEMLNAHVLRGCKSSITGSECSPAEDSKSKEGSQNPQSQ
How it was run: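 Antagonist mode: compounds added to beta-lactamase reporter HEK293T ER-beta-UAS cells stimulated with E2 (1nM final), 16 hr at 37C. LiveBLAzer B/G FRET substrate, 2 hours room temperature, fluorescence read-out.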

[6] = qHTS assay to identify small molecule agonists of the androgen receptor (AR) signaling pathway in the presence of an antagonist - cell viability counter screen (AID 1259379);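 also: MDA-kb2 human breast cancer cells carrying an MMTV luciferase reporter; series mostly up to about 92 µM; nearly all actives have a fitted effect of over 25% in size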
How it was run: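 MDA-kb2 viability measured by CellTiter-Fluor fluorescence in the same wells as the luciferase signal; nilutamide 3.0uM final; 15-point compound titration; 16 hr at 37C.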

[7] = qHTS assay to identify small molecule antagonists of the estrogen receptor beta (ER-beta) signaling pathway - cell viability counter screen (AID 1259382);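 also: HEK293T cells carrying ER-beta-UAS-bla reporter stimulated with estradiol; series mostly up to about 92 µM; nearly all actives have a fitted effect of over 55% in size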
How it was run: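 Readout: luminescence, CellTiter-Glo, same wells as bla assay. System: ER-beta-UAS-bla GripTite HEK293T, 2% charcoal-stripped FBS. Exposure: compounds plus 1nM 17-beta-estradiol, 16 hr, 37C.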

[8] = qHTS assay to identify small molecule agonists of the estrogen receptor beta (ER-beta) signaling pathway - cell viability counter screen (AID 1259380); also: nearly all actives have a fitted effect of over 30% in size
How it was run: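 Measured: luminescence from CellTiter-Glo after 30 min at room temperature, added to wells already read for the LiveBLAzer FRET reporter (2 hr substrate); ER-beta-UAS-bla HEK293T cells had 16 hr compound treatment at 37C, 5% CO2.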

[9] = target: Androgen receptor (Homo sapiens) (UniProt P10275); assay: qHTS assay to identify small molecule agonists of the androgen receptor (AR) signaling pathway in the presence of an antagonist (AID 1259381; calls by dose curve; also: nearly all actives have a fitted effect of over 15% in size)
Androgen receptor (Homo sapiens), sequence (P10275 whole entry, looked up): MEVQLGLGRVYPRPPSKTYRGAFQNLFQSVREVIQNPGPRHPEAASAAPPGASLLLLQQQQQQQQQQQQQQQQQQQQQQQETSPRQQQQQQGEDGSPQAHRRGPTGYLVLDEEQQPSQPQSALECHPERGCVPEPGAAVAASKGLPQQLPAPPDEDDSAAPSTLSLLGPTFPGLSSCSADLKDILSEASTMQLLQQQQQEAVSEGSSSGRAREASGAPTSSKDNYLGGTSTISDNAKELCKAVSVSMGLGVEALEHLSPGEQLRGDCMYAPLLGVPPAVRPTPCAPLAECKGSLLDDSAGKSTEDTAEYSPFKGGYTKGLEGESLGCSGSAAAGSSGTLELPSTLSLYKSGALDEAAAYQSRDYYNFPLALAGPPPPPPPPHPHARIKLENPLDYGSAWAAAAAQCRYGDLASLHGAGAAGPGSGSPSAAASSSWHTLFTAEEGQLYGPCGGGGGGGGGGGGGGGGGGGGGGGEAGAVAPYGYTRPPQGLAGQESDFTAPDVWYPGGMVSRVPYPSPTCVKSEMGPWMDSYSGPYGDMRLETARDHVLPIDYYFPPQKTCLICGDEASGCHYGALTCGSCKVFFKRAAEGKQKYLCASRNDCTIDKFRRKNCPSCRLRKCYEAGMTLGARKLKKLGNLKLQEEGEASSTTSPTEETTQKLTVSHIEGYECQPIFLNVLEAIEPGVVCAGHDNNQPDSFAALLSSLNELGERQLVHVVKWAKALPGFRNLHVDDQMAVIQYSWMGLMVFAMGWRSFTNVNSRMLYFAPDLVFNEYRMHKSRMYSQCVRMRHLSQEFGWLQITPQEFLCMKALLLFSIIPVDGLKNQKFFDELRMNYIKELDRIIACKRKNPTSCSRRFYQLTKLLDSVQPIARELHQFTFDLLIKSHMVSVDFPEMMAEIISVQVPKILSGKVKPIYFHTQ
How it was run: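 Luminescent ONE-Glo read, 30min at room temperature, follows 16hr compound exposure (15 concentrations) of MDA-kb2 cells at 37C, 0% CO2, with nilutamide added at 3.0uM final.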
% is scaled to controls: 0 for no effect and ±100 for the full control effect.

CC(C)(C)C(=O)CCc1ccc(Cl)cc1
inactive: outcome [1] | outcome [2] | outcome [3] | Potency [4] | outcome [5] | outcome [6] | outcome [7]

CCCCCCCCS(=O)(=O)O
inactive: outcome [1] | outcome [2] | outcome [3] | Potency [4] | outcome [5] | outcome [6] | Potency [8] | outcome [7]

O=C(O)/C=C(\CC(=O)O)C(=O)O
inactive: outcome [1] | outcome [2] | outcome [3] | Potency [4] | outcome [5] | outcome [6] | outcome [7]

CC(C)CC(O)Cc1ccccc1 (stereo unspecified)
inactive: outcome [1] | outcome [2] | outcome [3] | Potency [4] | outcome [5] | outcome [6] | Potency [8] | outcome [9] | outcome [7]

CC1(C)CC(N)CC(C)(C)N1
inactive: outcome [1] | outcome [2] | outcome [3] | Potency [4] | outcome [5] | outcome [6] | Potency [8] | outcome [7]

C[n+]1ccccc1/C=N/O
inactive: outcome [1] | outcome [2] | outcome [3] | Potency [4] | outcome [5] | outcome [6] | Potency [8] | outcome [7]

CC[N+](C)(CC)CC
inactive: outcome [1] | outcome [2] | outcome [3] | Potency [4] | outcome [5] | outcome [6] | Potency [8] | outcome [7]

CN(C)CCCN(C)C
inactive: viability change, negative = cytotoxic [1] -8.84% [at 8.39 µM] | viability change, negative = cytotoxic [2] 4.7% [at 8.39 µM] | activity change [3] 0.31% [at 8.39 µM] | activity change, negative = inhibition [4] 5.84% [at 8.39 µM] | activity, negative = inhibition [5] 14.4% [at 8.39 µM] | activity change, negative = cytotoxicity [6] 4.3% [at 8.39 µM] | activity change, negative = cytotoxicity [7] -0.979% [at 8.39 µM]

C=CCn1cc[n+](C)c1
inactive: outcome [1] | outcome [2] | outcome [3] | Potency [4] | outcome [5] | outcome [6] | Potency [8] | outcome [7]

C=CCOC(=O)CCCCCCCC
inactive: outcome [1] | outcome [2] | outcome [3] | Potency [4] | outcome [5] | outcome [6] | Potency [8] | outcome [7]

CCCCN=C(N)N=C(N)N
inactive: outcome [1] | outcome [2] | outcome [3] | Potency [4] | outcome [5] | outcome [6] | outcome [7]

CCCC(=O)C(CC)Sc1ccoc1C (stereo unspecified)
inactive: outcome [1] | outcome [2] | outcome [3] | Potency [4] | outcome [5] | outcome [6] | Potency [8] | outcome [9] | outcome [7]

Cc1cc(C)c(C)c(C)c1
inactive: outcome [1] | outcome [2] | outcome [3] | Potency [4] | outcome [5] | outcome [6] | Potency [8] | outcome [7]

Cc1cccc(N)n1
inactive: outcome [1] | outcome [2] | outcome [3] | Potency [4] | outcome [5] | outcome [6] | outcome [7]

C=C(C)C(=O)OCCCC
inactive: outcome [1] | outcome [2] | outcome [3] | Potency [4] | outcome [5] | outcome [6] | Potency [8] | outcome [9] | outcome [7]

C=CCN(CC=C)CC=C
inactive: outcome [1] | outcome [2] | outcome [3] | Potency [4] | outcome [5] | outcome [6] | Potency [8] | outcome [7]

CC(C)c1cc(C(C)C)cc(C(C)C)c1
inactive: outcome [1] | outcome [2] | outcome [3] | Potency [4] | outcome [5] | outcome [6] | Potency [8] | outcome [7]

CCCc1ncc(C(=O)O)s1
inactive: outcome [1] | outcome [2] | outcome [3] | Potency [4] | outcome [5] | outcome [6] | Potency [8] | outcome [9] | outcome [7]

O=C1CC2(CCCC2)CC(=O)N1CCNCC1COc2ccccc2O1 (stereo unspecified)
inactive: outcome [1] | outcome [2] | outcome [3] | Potency [4] | outcome [5] | outcome [6] | Potency [8] | outcome [7]

CC(O)C(CO)C(C)O (stereo unspecified)
inactive: outcome [1] | outcome [2] | outcome [3] | Potency [4] | outcome [5] | outcome [6] | Potency [8] | outcome [9] | outcome [7]

O=S(=O)(O)CC(O)CCl (stereo unspecified)
inactive: outcome [1] | outcome [2] | outcome [3] | Potency [4] | outcome [5] | outcome [6] | Potency [8] | outcome [7]

C[C@]12C=CC(=O)C=C1[C@@H](F)C[C@@H]1[C@@H]2[C@@H](O)C[C@@]2(C)[C@H]1CC[C@]2(O)C(=O)CO
inactive: outcome [1] | outcome [2] | outcome [3] | Potency [4] | outcome [6] | Potency [8] | outcome [7]

CC(=O)/C=C/C=C1/C2CCC(C2)C1(C)C (stereo unspecified)
inactive: outcome [1] | outcome [2] | outcome [3] | Potency [4] | outcome [6] | Potency [8] | outcome [9] | outcome [7]

Cc1ccc(S(=O)(=O)NC(=O)NN2CC3CCCC3C2)cc1 (stereo unspecified)
inactive: outcome [1] | outcome [2] | outcome [3] | Potency [4] | outcome [6] | Potency [8] | outcome [7]

NS(=O)(=O)c1cc2c(cc1C(F)(F)F)NCNS2(=O)=O
inactive: outcome [1] | outcome [2] | outcome [3] | Potency [4] | outcome [6] | Potency [8] | outcome [7]

O=C(O)P(=O)(O)O
inactive: outcome [1] | outcome [2] | outcome [3] | Potency [4] | outcome [6] | Potency [8] | outcome [7]

NNC(=O)CCCCC(=O)NN
inactive: outcome [1] | outcome [2] | outcome [3] | Potency [4] | outcome [6] | Potency [8] | outcome [7]

C=CCN1CCc2nc(N)sc2CC1
inactive: outcome [1] | outcome [2] | outcome [3] | Potency [4] | outcome [6] | Potency [8] | outcome [9] | outcome [7]

CCC(=O)OCCOc1ccccc1
inactive: outcome [1] | outcome [2] | outcome [3] | Potency [4] | outcome [6] | Potency [8] | outcome [7]
